About 79,000 compounds went through this panel and 15% of them were active in at least one assay; those are over-represented in the sample as a whole. Values without a mark were called inactive. The source made the active and inactive calls. Cut-off read from the data, not from the text of the source: active = growth inhibition above about 70%; inactive = the rest.
Assays:
[1] = NCI Yeast Anticancer Drug Screen. Data for the rad50 strain (AID 155);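 note: 0% = growth of vehicle-only cultures of the same strain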; conditions: S. cerevisiae rad50 strain growth inhibition, stronger effect = higher value
Outline: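 Compounds were tested on a yeast strain with an engineered DNA damage repair alteration; the reported value is growth inhibition normalised to vehicle treatment.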

[2] = NCI Yeast Anticancer Drug Screen. Data for the mec2-1 strain (AID 157); conditions: S. cerevisiae mec2-1 strain, stronger effect = higher value
Outline: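 Vehicle-treated cultures served as reference for growth inhibition of compound-exposed mec2-1 yeast.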

[3] = NCI Yeast Anticancer Drug Screen. Data for the sgs1 mgt1 strain (AID 161);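 note: 0% = growth of cultures given vehicle only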; conditions: S. cerevisiae sgs1 mgt1 strain, stronger effect = higher value
Outline: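 Genetically altered yeast, compound exposure, growth inhibition relative to vehicle.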

[4] = NCI Yeast Anticancer Drug Screen. Data for the cln2 rad14 strain (AID 165);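 note: 0% = growth equal to vehicle treated cultures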; conditions: S. cerevisiae cln2 rad14 strain, stronger effect = higher value
Outline: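 Each compound was tested on cln2 rad14 yeast. Inhibition of growth was calculated against vehicle-exposed controls.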

[5] = NCI Yeast Anticancer Drug Screen. Data for the bub3 strain (AID 167); conditions: S. cerevisiae bub3 mutant strain, stronger effect = higher value
Outline: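 Growth of a checkpoint-deficient yeast mutant is measured after compound exposure. Values represent inhibition relative to vehicle.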

[6] = NCI Yeast Anticancer Drug Screen. Data for the mlh1 rad18 strain (AID 175); conditions: S. cerevisiae mlh1 rad18 strain growth inhibition, stronger effect = higher value
Outline: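 Vehicle-treated cultures served as the reference for growth inhibition in a yeast strain carrying DNA damage repair alterations exposed to each compound.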

[7] = at 5.0 µM (retest, dose inferred, filed as 0.5)
[8] = at 50.0 µM (retest, dose inferred, filed as 5.0)

SMILES | growth inhibition [1, 7] [%] | growth inhibition [1, 8] | growth inhibition ([1]; at 50.0 µM) | growth inhibition [2, 7] [%] | growth inhibition [2, 8] | growth inhibition ([2]; at 50.0 µM) | growth inhibition [3, 7] [%] | growth inhibition [3, 8] | growth inhibition ([3]; at 50.0 µM) | growth inhibition [4, 7] [%] | growth inhibition [4, 8] | growth inhibition ([4]; at 50.0 µM) | growth inhibition [5, 7] [%] | growth inhibition [5, 8] | growth inhibition ([5]; at 50.0 µM) | growth inhibition [6, 7] [%] | growth inhibition [6, 8] | growth inhibition ([6]; at 50.0 µM)
O=C(Nc1cccc(Br)c1)Oc1ccc(Cl)c2cccnc12 | 38 | 98% (active) | 89% (active) | 4 | 99% (active) | 91.1% (active) | 7 | 99% (active) | 91.7% (active) | 4 | 97% (active) | 89% (active) | -7 | 98% (active) | 89.9% (active) | 16 | 98% (active) | 90.8% (active)
COc1ccc(C(=O)Cc2nc3nnc(NC(=O)Nc4ccc(Cl)cc4)n3nc2CC(=O)c2ccc(OC)cc2)cc1 | 2 | 96% (active) | 93.1% (active) | 7 | 98% (active) | 94.9% (active) | 1 | 98% (active) | 94.8% (active) | -1 | 97% (active) | 93.5% (active) | 7 | 98% (active) | 96.2% (active) | 4 | 97% (active) | 95.1% (active)
Cc1nc(Nc2c(C)cccc2C)c2c(C)c[nH]c2n1 | -2 | 2% | 86.8% (active) | -5 | 3% | 69.1% | 0 | 1% | 85.2% (active) | -1 | -1% | 27.2% | -4 | -2% | 75.5% (active) | -2 | -5% | 90.3% (active)
C/C=c1/[nH]c(=O)/c(=C\c2ccccc2)[nH]c1=O | -3 | 9% | 11.3% | 2 | -1% | -3.8% | -2 | 2% | -5.45% | 3 | -2% | 24.6% | -2 | -4% | -7.35% | 24 | 1% | 4.35%
COc1ccc(C2CC(CO)ON2c2ccccc2)cc1 (stereo not given) | -17 | 7% | 98% (active) | -14 | -9% | 98.5% (active) | -1 | -15% | 98.4% (active) | -23 | -18% | 97.9% (active) | -21 | -33% | 98.5% (active) | -6 | 1% | 98.8% (active)
CCS(=O)(=O)/C=C(\C#Cc1ccccc1)c1ccccc1 | 9 | 84% (active) | 79.2% (active) | -1 | 95% (active) | 82.4% (active) | 5 | 90% (active) | 83.7% (active) | 12 | 81% (active) | 80.3% (active) | 11 | 99% (active) | 87.5% (active) | 6 | 94% (active) | 92.2% (active)
Cc1cc(N(CCC#N)CCC#N)ccc1/C(N=Nc1cccc([N+](=O)[O-])c1)=N/NC(=O)c1cc(Cl)ccc1O | 8 | 47% | 63.4% | 8 | 25% | 47% | 9 | 49% | 66% | -1 | 28% | 23.9% | 8 | 58% | 79.3% (active) | 12 | 29% | 31.9%
c1ccc(NCCSc2nc3ccccc3s2)cc1 | 6 | 44% | 42.3% | 9 | 22% | 27.4% | 2 | 80% (active) | 26% | -21 | 43% | 8.55% | 24 | 70% (active) | 81.6% (active) | 8 | 77% (active) | 77.7% (active)
Cc1cc(/C=C/c2cccc[n+]2C)c(C)n1-c1ccccc1 | 4 | 85% (active) | 96% (active) | -1 | 93% (active) | 91.6% (active) | 1 | 90% (active) | 95.8% (active) | -4 | 85% (active) | 90.8% (active) | -8 | 85% (active) | 17.1% | 6 | 94% (active) | 93.7% (active)
O=[N+]([O-])c1cc2cccnc2c2ncccc12 | -8 | -15% | 63% | -43 | -18% | 41.1% | -5 | 20% | 81.2% (active) | -8 | 21% | 62.2% | -21 | -86% | 34.4% | 4 | 22% | 76.2% (active)
